Results as given in PubChem BioAssay (NCATS).
Where “and” joins values, the source holds several entries; their conditions need not be identical. Equal values may be shown once. Records with an inconclusive call do not appear. Calls of active or inactive are those of the source. The call rests on the fitted dose curve; in most records, active means well fitted inhibition curve with a large enough effect; inconclusive means small, poorly fitted or top-dose-only effect; inactive means flat fitted curve, though single readings scatter.

What follows are compounds tested on Zika virus NS2B-NS3 protease (linked construct) (assay: Confirmatory screen NINDS AMC qHTS for Zika virus inhibitors (AID 1347152; further: potency means the concentration at half of the fitted maximal effect;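 on activity change, negative = inhibition: AMC fluorescence gain from cleaved Bz-Nle-KRR-AMC substrate over 15 min; top concentration of the series differs between compounds; 0% = no-inhibitor control and -100% = no-enzyme control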)). Conditions: Purified linked NS2B-NS3, AMC substrate fluorescence; series mostly up to 56.6 µM; activity change, negative = inhibition: at the top concentration.
How it was run: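 Purified NS2B-NS3 protease with NS2B hydrophilic domain linked to NS3 protease domain by flexible linker, 1 nM final in 10 mM Tris-HCl pH 8.0, 0.01% Tween 20. Compounds preincubated 15 min, room temperature; Bz-Nle-KRR-AMC 10 microM (Km 18.3 µM); 15-min fluorescence change, 4-parameter Hill fit.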
Further: nearly all actives have a fitted effect of over 70% in size.

Compound	activity change, negative = inhibition	Potency
Cc1c(OCC(F)(F)F)ccnc1CS(=O)c1nc2ccccc2[nH]1 (stereo not given)	2.05% (inactive)	
O=C(O)c1cn(-c2ccc(F)cc2)c2cc(N3CCNCC3)c(F)cc2c1=O		24.1 µM (active) and 27.1 µM (active)
COc1cc2c(cc1OC)C1CC(=O)C(CC(C)C)CN1CC2 (stereo not given)	-2.14% (inactive)	

These compounds were tested on Zika virus NS2B-NS3 protease (unlinked complex) (assay: Confirmatory screen GU AMC qHTS for Zika virus inhibitors (AID 1347153;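 further: percent inhibition with 0% = no inhibitor control and 100% = no enzyme control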)). Conditions: Recombinant NS2B-NS3 protease, AMC substrate fluorescence; series mostly up to 57.1 µM; activity, negative = inhibition: at the top concentration.
How it was run: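 Unlinked NS2B-NS3 complex (25 nM) in 10 mM Tris-HCl pH 8.0, 0.01% Tween 20 preincubated 15 min with compound, then 10 microM Bz-Nle-KRR-AMC (Km 18.3 µM). Fluorescence change over 15 min, normalized, Hill-fitted.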

Compound	activity, negative = inhibition
Cc1c(OCC(F)(F)F)ccnc1CS(=O)c1nc2ccccc2[nH]1 (stereo not given)	14.7% (inactive)
Cc1nc(-c2ccc(OCC(C)C)c(C#N)c2)sc1C(=O)O	-21% (inactive)
COc1cc2c(cc1OC)C1CC(=O)C(CC(C)C)CN1CC2 (stereo not given)	-3.91% (inactive)

The compounds below were run on Zika virus NS2B-NS3 protease (assay: Primary screen GU AMC qHTS for Zika virus inhibitors (AID 1347154; further: potency means the concentration at half of the fitted maximal effect;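 on activity change, negative = inhibition: 0% = no-inhibitor control and -100% = no-enzyme control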)). Conditions: Zika NS2B-NS3 unlinked protease, AMC fluorogenic substrate; series mostly up to 54.1 µM; activity change, negative = inhibition: at the top concentration.
How it was run: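 Unlinked Zika NS2B hydrophilic domain–NS3 protease complex at 25 nM in 10 mM Tris-HCl pH 8.0, 0.01% Tween 20, with an AMC peptide substrate. Fluorescence change (340/450 nm) over 15 min at room temperature, normalized to controls, fitted to 4-parameter Hill.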

Compound	Potency	activity change, negative = inhibition
CNC[C@H](O)c1ccc(O)c(O)c1	inactive	
N[C@@H](Cc1cc(I)c(Oc2cc(I)c(O)c(I)c2)c(I)c1)C(=O)O	inactive	
C[C@@H](c1ncncc1F)[C@](O)(Cn1cncn1)c1ccc(F)cc1F		2.77% (inactive)
COc1ccccc1N1CCN(CCN(C(=O)C2CCCCC2)c2ccccn2)CC1		0.766% (inactive)
Nc1nc(N)c(N=O)c(OCC2CCCCC2)n1		-5.47% (inactive)
C[C@@H](N)C1CCC(C(=O)Nc2ccncc2)CC1 (stereo not given in full)	inactive	
Cc1cccc(C#Cc2ccccc2)n1	inactive	
Cc1cccc(-c2[nH]ncc2-c2ccc3ncccc3n2)n1		-1.34% (inactive)
O=C1NC(=O)C(c2ccccc2[N+](=O)[O-])=C1Nc1ccc(O)c(Cl)c1	inactive	
O=C(O)c1cccnc1Nc1cccc(C(F)(F)F)c1	inactive	
Cc1c(OCC(F)(F)F)ccnc1CS(=O)c1nc2ccccc2[nH]1 (stereo not given)	inactive	
CCOC(=O)C1=C(O)C(=O)N(Cc2ccccc2)C1		10.1% (inactive)
O=C(c1ccccc1)c1ccc2n1CCC2C(=O)O (stereo not given)	inactive	
COc1c2occc2cc2ccc(=O)oc12	inactive	
O=c1ccc2ccc(O)c(O)c2o1		-4.92% (inactive)
Cc1cc(Cl)ccc1OCCCC(=O)NO		-3.01% (inactive)
Cc1nc(-c2ccc(OCC(C)C)c(C#N)c2)sc1C(=O)O	21.5 µM (active)	

Compound	Potency	activity change, negative = inhibition
CC(=O)NC[C@H]1CN(c2ccc(N3CCOCC3)c(F)c2)C(=O)O1		5.32% (inactive)
NNc1nncc2ccccc12	inactive	
CCOC(=O)C(C)Oc1cccc2c(=O)n(CC(=O)Nc3ccc4c(c3)OCCO4)ccc12 (stereo not given)		12.1% (inactive)
CC1(C)NC(=O)N(c2ccc([N+](=O)[O-])c(C(F)(F)F)c2)C1=O	inactive	
NC(=NCc1ccccc1)NC(=O)c1nc(Cl)c(N)nc1N		8.39% (inactive)
Cc1cc(O)c2c(c1)C(=O)c1cc(O)cc(O)c1C2=O		-4.75% (inactive)
CC(=O)N1CCN(c2ccc(OC[C@H]3CO[C@](Cn4ccnc4)(c4ccc(Cl)cc4Cl)O3)cc2)CC1	inactive	
S=c1nc[nH]c2nc[nH]c12	inactive	
COc1cc2c(cc1OC)C1CC(=O)C(CC(C)C)CN1CC2 (stereo not given)		6.48% (inactive)
CC(C)c1ccc2c(c1)c(SC(C)(C)C)c(CC(C)(C)C(=O)O)n2Cc1ccc(Cl)cc1		-1.73% (inactive)
O=C1c2ccccc2-c2n[nH]c3cccc1c23	inactive	
CN(C)CCCC1(c2ccc(F)cc2)OCc2cc(C#N)ccc21 (stereo not given)		-2.37% (inactive)
O=c1cc(N2CCOCC2)oc2c(-c3ccccc3)cccc12	inactive	
Cc1nccn1CC1CCc2c(c3ccccc3n2C)C1=O (stereo not given)	inactive	
COc1ccc2cc([C@H](C)C(=O)O)ccc2c1	inactive	
NCCCCNCCCN		7.07% (inactive)
Clc1ccc2c(N3CCN(CCCN4CCN(c5ccnc6cc(Cl)ccc56)CC4)CC3)ccnc2c1		-3.01% [at 25.8 µM] (inactive)
